Bioassay records from PubChem.
Autophagy mod = modulators of autophagy | calls only at 10 µM (by protocol) | AID 463193 | MEF GFP-LC3 puncta imaging; test concentration mostly 10 µM | hit rate 0.98% among 190,000;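 active = percentage of spot-positive cells more than 3 SD above its plate mean, without a fluorescence outlier flag or 80% toxicity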
HCT116 bCat-KO = beta-catenin-lacking colon tumor cell growth suppression; hit rate 1.5% among 140,000; viability, % at 10 µM; HCT116 beta-catenin knockout viability, CellTiter-Glo, 60 h; active compounds read low;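 active = viability at or under a set limit, the compound median less 4 SD, cut at about 6% in these data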
Insulin prom inh = TRM-6 insulin promoter activity inhibition | TRM-6 cells (human fetal islet line), insulin promoter-eGFP reporter, imaging; reporter expression induced with tamoxifen | inhibition, % at 2 µM | hit rate 0.9% among 130,000 | AID 1273;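 active = inhibition above the mean plus 3 SD, with well images judged a real hit on visual review, cut at about 60% in these data, passing the limit was not always enough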
Insulin prom up = MIN6 insulin promoter up-regulation; z-score at 5 µM; hit rate 0.3% among 190,000; AID 1625; MIN6 insulin promoter-GFP reporter, high-content imaging; active compounds read high;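 active = z-score above 3 at 5 µM with at least 500 cells counted in the well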
PTEN del growth = growth suppressors of cells with PTEN tumor suppressor deletion. HCT116 PTEN-null viability, CellTiter-Glo, 60 h; active compounds read low. viability, % at 10 µM. hit rate 1.2% among 140,000. AID 827;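 active = viability at or below a set limit, 4 SD under the median of all tested compounds, cut at about 3.7% in these data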;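 also: PTEN knockout HCT116 line with beta catenin targeted HCT116 as companion control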
Lmaj promast = inhibitors of Leishmania major promastigote growth; Leishmania major promastigotes, resazurin fluorescence viability; inhibition, % at 10 µM; hit rate 9% among 200,000; AID 1063; in the data active = inhibition above about 50%;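 also: promastigotes grown with compound for 44 hours at 28 °C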
A number is an active result. A selection: hits, their analogues and other compounds. The true share with any hit is near 9.6%.

`COc1ccc(NC(=S)N2CCC(N(C)CC3CCCO3)CC2)cc1` (centres undefined) gave Autophagy mod inactive, HCT116 bCat-KO inactive, Insulin prom inh inactive, Insulin prom up inactive, PTEN del growth inactive and Lmaj promast 93.4.
`Cc1cc(C(C)(C)C)oc1C(=O)N(CC(=O)NC1CCCC1)Cc1ccccc1` gave Autophagy mod inactive, HCT116 bCat-KO inactive, Insulin prom up inactive, PTEN del growth inactive and Lmaj promast inactive.
CC(C)(C)C(=O)Nc1ccc(C(=O)N/N=C/C2CC3C=CC2C3)cc1 (centres undefined) was read as Autophagy mod inactive, HCT116 bCat-KO inactive, Insulin prom inh inactive, Insulin prom up inactive, PTEN del growth inactive and Lmaj promast inactive.
CCN1CCCC1CNC(=O)C(=O)NCc1ccccc1 (centres undefined) was read as Autophagy mod inactive, Insulin prom inh inactive, Insulin prom up inactive and Lmaj promast inactive.
For CN(Cc1cnn(C)c1)C(=O)c1ccc(OC2CCN(CCc3ccccc3)CC2)cc1 the results were Autophagy mod inactive, Insulin prom inh inactive and Lmaj promast inactive.
Screening COc1ccc(/C=N/N2CCN(C)CC2)cc1O returned Autophagy mod inactive, HCT116 bCat-KO inactive, Insulin prom inh inactive, Insulin prom up inactive, PTEN del growth inactive and Lmaj promast inactive.
`Cc1cc(C)c(C)c(OCCCn2ccnc2)c1` gave Autophagy mod inactive, HCT116 bCat-KO inactive, Insulin prom inh inactive, Insulin prom up inactive, PTEN del growth inactive and Lmaj promast 82.
Screening CCCN(CCC)CC(O)Cn1cc(/C=C/C(=O)c2ccccc2)c2ccccc21 (centres undefined) returned Autophagy mod inactive, Insulin prom up inactive and Lmaj promast 69.
For O=C(CSCc1ccccc1)N/N=C/c1ccc(OCC(=O)N2CCCCC2)cc1 the results were Autophagy mod inactive, HCT116 bCat-KO inactive, Insulin prom inh inactive, PTEN del growth inactive and Lmaj promast 57.
Screening COc1ccccc1CC(Cc1nc2ccccc2[nH]1)c1nc2ccccc2[nH]1 (centres undefined) returned Autophagy mod inactive, Insulin prom up inactive and Lmaj promast 98.
`COc1ccc(/C=C/c2nc3cc(-c4ccccc4)ccc3o2)cc1O` gave Autophagy mod inactive, HCT116 bCat-KO inactive, Insulin prom inh inactive, Insulin prom up inactive, PTEN del growth inactive and Lmaj promast 87.2.
`COc1nc(Nc2ccc(OC)c(Cl)c2)nc(OC)n1` gave Autophagy mod inactive, HCT116 bCat-KO inactive, Insulin prom inh inactive, Insulin prom up inactive, PTEN del growth inactive and Lmaj promast inactive.
`COc1cc2nc(C3CCC3)nc(N3CCN(c4ccccc4OC)CC3)c2cc1OC` gave Autophagy mod inactive, HCT116 bCat-KO inactive, Insulin prom inh inactive, Insulin prom up inactive, PTEN del growth inactive and Lmaj promast 58.
`COC(=O)C1=C(C)NC(C)=C(C(=O)OC)C1c1ccccc1[N+](=O)[O-]` gave Autophagy mod inactive, HCT116 bCat-KO 1.6, Insulin prom inh inactive, PTEN del growth 1.9 and Lmaj promast inactive.
`COCCn1c(=N)c(C(=O)NCCc2ccccc2)cc2c(=O)n3cccc(C)c3nc21` gave Autophagy mod inactive, Insulin prom inh inactive and Lmaj promast inactive.
CC1(C)Cc2cccc(OCC(O)CN3CCN(c4ccccn4)CC3)c2O1 (centres undefined) was read as Autophagy mod inactive, HCT116 bCat-KO inactive, Insulin prom inh inactive, PTEN del growth inactive and Lmaj promast 85.
Brc1ccc(N=C/C=C/C=C/Nc2ccc(Br)cc2)cc1 was read as Autophagy mod inactive, HCT116 bCat-KO inactive, Insulin prom inh 79, Insulin prom up inactive, PTEN del growth inactive and Lmaj promast inactive.
`O=[N+]([O-])c1cc(S(=O)(=O)C(F)(F)F)ccc1Sc1nc2ccccc2s1` gave Autophagy mod inactive, HCT116 bCat-KO 1.6, Insulin prom inh inactive, Insulin prom up inactive, PTEN del growth 1.5 and Lmaj promast 100.6.
`COc1ccc(C=O)cc1COc1ccc([N+](=O)[O-])c(C)c1` gave Autophagy mod inactive, Insulin prom up inactive and Lmaj promast inactive.
`CCn1c(/C=C/N(C(C)=O)c2ccccc2)[n+](CCCS(=O)(=O)[O-])c2cc(Cl)c(Cl)cc21` gave Autophagy mod inactive, Insulin prom inh inactive, Insulin prom up inactive and Lmaj promast inactive.
Screening CCOC(=O)N1CCN(C(=O)c2cn(CC)c3ccc(S(=O)(=O)N4CCC(C)CC4)cc3c2=O)CC1 returned Autophagy mod inactive, Insulin prom inh inactive, Insulin prom up inactive and Lmaj promast inactive.
For CCOC(=O)c1[nH]ncc1CN1CCCC(C(=O)c2ccc(OC)c(OC)c2)C1 (centres undefined) the results were Autophagy mod inactive, Insulin prom inh inactive and Lmaj promast inactive.
CCOC(=O)C1CCN(Cc2cccc(OC)c2)CC1 was read as Autophagy mod inactive, HCT116 bCat-KO inactive, Insulin prom inh inactive, Insulin prom up inactive, PTEN del growth inactive and Lmaj promast 90.
N#Cc1cc(C#N)c(N2CCN(c3cccc(Cl)n3)CC2)nc1N was read as Autophagy mod inactive, HCT116 bCat-KO inactive, Insulin prom inh inactive, PTEN del growth inactive and Lmaj promast inactive.
COc1ccccc1NC(=O)/C(C#N)=C/c1c(C)nn(-c2ccc(F)cc2)c1Cl was read as Autophagy mod inactive, HCT116 bCat-KO inactive, Insulin prom up inactive, PTEN del growth inactive and Lmaj promast inactive.
For O=S(=O)(c1ccc(Oc2ncnc3scc(-c4ccccc4)c23)cc1)N1CCOCC1 the results were Autophagy mod inactive, HCT116 bCat-KO inactive, Insulin prom inh inactive, Insulin prom up inactive, PTEN del growth inactive and Lmaj promast inactive.
For CCc1ccc(N(C(=O)CCC(=O)Nc2cc(C)on2)C(C(=O)NC2CCCC2)c2ccco2)cc1 (centres undefined) the results were Autophagy mod inactive, HCT116 bCat-KO inactive, Insulin prom inh inactive, Insulin prom up inactive, PTEN del growth inactive and Lmaj promast 95.5.
`CC1(C)Cc2c(C#N)c(N3CCN(C(=O)c4ccco4)CC3)nc(Cc3ccccc3)c2CO1` gave Autophagy mod inactive, HCT116 bCat-KO 1.5, Insulin prom inh inactive, Insulin prom up inactive, PTEN del growth 1.0 and Lmaj promast 90.
`COc1ccc(/C=N/Nc2nccnc2Cl)c(OC)c1` gave Autophagy mod inactive, Insulin prom up inactive and Lmaj promast inactive.
Screening Cc1ccc(N)c2c1OCCC2=O returned Autophagy mod inactive, HCT116 bCat-KO inactive, Insulin prom inh inactive, Insulin prom up inactive, PTEN del growth inactive and Lmaj promast inactive.
Cc1cc(C(=O)COC(=O)Cc2n[nH]c(=O)c3ccccc23)c(C)n1-c1cccc(C(F)(F)F)c1 was read as Autophagy mod inactive, HCT116 bCat-KO inactive, Insulin prom inh inactive, Insulin prom up inactive, PTEN del growth inactive and Lmaj promast inactive.
For CNC(=O)CN(c1ccc(F)cc1)S(=O)(=O)c1cc(C)ccc1OC the results were Autophagy mod inactive, HCT116 bCat-KO inactive, Insulin prom inh inactive, PTEN del growth inactive and Lmaj promast inactive.
CS(=O)(=O)Nc1ccc(C(=O)NCc2ccccn2)cc1 was read as Autophagy mod inactive, HCT116 bCat-KO inactive, Insulin prom inh inactive, Insulin prom up inactive, PTEN del growth inactive and Lmaj promast inactive.
For COCC1CCN(Cc2nc(-c3cccs3)no2)C1 (centres undefined) the results were Autophagy mod inactive, Insulin prom up inactive and Lmaj promast inactive.
Screening Cc1ccc(-c2cc(C(F)(F)F)n3nc(C(=O)NCCCn4ccnc4)cc3n2)cc1C returned Autophagy mod inactive, HCT116 bCat-KO inactive, Insulin prom up inactive, PTEN del growth inactive and Lmaj promast 100.
